Experimental data reported in PubChem BioAssay.
Activity calls are given as the source filed them. How the calls were made is not given here.

The compounds below were run against Pantothenate synthetase (Mycobacterium tuberculosis (strain ATCC 25618 / H37Rv)) (UniProt P9WIL5) (assay: Recombinant Mtb pantothenate synthetase (PanC) inhibitors, coupled enzyme, confirmatory (AID 375;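 further: 0% = full reaction with vehicle and 100% = no enzyme background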)). Conditions: coupled enzyme assay; at 10 µM, stronger effect = higher value.
Pantothenate synthetase (Mycobacterium tuberculosis (strain ATCC 25618 / H37Rv)), sequence (P9WIL5 whole entry, looked up): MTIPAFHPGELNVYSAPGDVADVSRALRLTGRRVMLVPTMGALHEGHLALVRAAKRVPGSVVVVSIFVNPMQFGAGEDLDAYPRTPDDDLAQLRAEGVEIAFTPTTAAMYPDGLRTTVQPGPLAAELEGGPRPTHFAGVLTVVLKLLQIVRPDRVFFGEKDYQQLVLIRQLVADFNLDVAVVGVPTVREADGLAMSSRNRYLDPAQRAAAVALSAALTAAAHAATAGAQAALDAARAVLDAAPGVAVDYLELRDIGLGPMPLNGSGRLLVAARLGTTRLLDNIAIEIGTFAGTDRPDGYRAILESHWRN
For CCOC(=O)N1CCN(c2c(N3CCN(c4ccccc4OC)CC3)c(=O)c2=O)CC1, the inhibition was 0% (inactive).
With CCSCc1nnc(SCC(=O)Nc2cccc(SC)c2)n1C the inhibition was 4% (inactive).
For O=C(CCN1CCc2ccccc2C1)Nc1ccc2c(c1)OCO2, the inhibition was 0% (inactive).
In the case of CC1Cc2nc(SCC(=O)Nc3ccccc3F)n(C)c(=O)c2S1 (stereo not given), the inhibition is reported as 7% (inactive).
For O=C(NC1CCCC1)c1c[nH]c2ccc(F)cc2c1=O, the inhibition was 0% (inactive).
For Cn1c(=O)c2c(nc(SCCOc3ccc4ccc(=O)oc4c3)n2C)n(C)c1=O, the inhibition was 0% (inactive).
COC(=O)COc1ccc(S(=O)(=O)NCCC2=CCCCC2)cc1 was tested, and the inhibition was 2% (inactive).
For CC(=O)Nc1nc(-c2ccccc2)nc(C)c1C(C)=O, the inhibition was 1% (inactive).
In the case of COc1ccc(OC)c(NC(=O)c2nnn(Cc3ccc(Br)cc3F)c2N)c1, the inhibition is reported as 0% (inactive).
With CCn1cc(/C=C(/C#N)S(=O)(=O)c2ccccc2)cn1 the inhibition was 2% (inactive).
For COc1cc(Nc2cc(C)nc3ncnn23)cc(OC)c1OC, the inhibition was 0% (inactive).
With Cc1noc(NS(=O)(=O)c2ccc(NC(=O)CCC3CCCC3)cc2)c1C the inhibition was 0% (inactive).
For Cc1cc(NC(c2cccnc2)c2c(C)[nH]c3ccccc23)no1 (stereo not given), the inhibition was 0% (inactive).
In the case of COCCOC(=O)C1=C(C)OC(N)=C(C#N)C1c1ccc2c(c1)OCO2 (stereo not given), the inhibition is reported as 0% (inactive).
For Cc1nnc(NC2CCCCC2)[nH]c1=O, the inhibition was 3% (inactive).
For COc1ccccc1OC(=O)c1ccc2nsnc2c1, the inhibition was 0% (inactive).
Cn1cc(Cl)c(C(=O)NC2CCCC2)n1 was tested, and the inhibition was 6% (inactive).
In the case of Cc1cccc2cc(CN(Cc3nnnn3Cc3ccccc3)C3CCCC3)c(=O)[nH]c12, the inhibition is reported as 0% (inactive).
With O=C(c1cnc2sccn2c1=O)N1CCc2ccccc2C1 the inhibition was 0% (inactive).
In the case of O=S(=O)(c1ccc(F)c(Cl)c1)N1CCCC1, the inhibition is reported as 0% (inactive).
COc1ccccc1C(=O)N1CCN(C(=O)COc2cccc(C)c2)CC1 was tested, and the inhibition was 3% (inactive).
In the case of CCN1CCN(CCNC(=O)c2cn(C(C)c3ccccc3F)nn2)CC1 (stereo not given), the inhibition is reported as 0% (inactive).
In the case of COc1ccccc1OCCn1c(=O)sc2ccccc21, the inhibition is reported as 0% (inactive).
With c1ccc(OCCOc2ncnc3sccc23)cc1 the inhibition was 0% (inactive).
In the case of Cc1nc2ccc(S(=O)(=O)NC(C(=O)Nc3nccs3)C(C)C)cc2s1 (stereo not given), the inhibition is reported as 0% (inactive).
In the case of NC(=O)CN1C(=O)C(O)(CC(=O)c2ccccc2O)c2ccccc21 (stereo not given), the inhibition is reported as 0% (inactive).
CCCC(=O)Nc1cc(C)c(NC(=O)c2ccccn2)cn1 was tested, and the inhibition was 0% (inactive).
With CCOC(=O)c1ccc(N2C(=O)CC(N3CCN(C/C=C/c4ccccc4)CC3)C2=O)cc1 (stereo not given) the inhibition was 2% (inactive).
In the case of COC(=O)CSC1=C(C#N)C(c2ccc(F)cc2)CC(=O)N1 (stereo not given), the inhibition is reported as 0% (inactive).
With CC12CCC(C(=O)O)(c3nc(C#N)c(C#N)nc31)C2(C)C (stereo not given) the inhibition was 13% (inactive).
CCC(C(=O)OCC(=O)Nc1c(C)n(C)n(-c2ccccc2)c1=O)c1ccccc1 (stereo not given) was tested, and the inhibition was 2% (inactive).
In the case of Cc1[nH]n2c(=O)cc(Cc3ccccc3)nc2c1C#N, the inhibition is reported as 0% (inactive).
C[C@H](CCC(=O)O)[C@H]1CC[C@H]2[C@@H]3C(=O)C[C@@H]4CC(=O)CC[C@]4(C)[C@H]3CC(=O)[C@]12C was tested, and the inhibition was 2% (inactive).
For CCOC(=O)CSc1nnc([C@H](CC(C)C)NC(=O)OC(C)(C)C)o1, the inhibition was 2% (inactive).
For O=C(O)CCC(=O)Nc1nc(-c2ccccc2)cs1, the inhibition was 0% (inactive).
Cn1c(=O)c(=O)n(C)c2cc(S(=O)(=O)N3CCCCC3)ccc21 was tested, and the inhibition was 14% (inactive).
With CC(C)(C)n1nnnc1C(c1cccc(C#N)c1)N1CCC(Cc2ccccc2)CC1 (stereo not given) the inhibition was 2% (inactive).
CCOC(=O)C1=C(CS(=O)(=O)c2ccc(F)c(C)c2)NC(=O)NC1c1ccc(O)c(O)c1 (stereo not given) was tested, and the inhibition was 7% (inactive).
CCOc1ccc(-c2nnc(N)s2)cc1 was tested, and the inhibition was 0% (inactive).
For Cc1cccc(C2c3c(n(C)c(=O)n(C)c3=O)N=C3c4ccccc4C(=O)C32)c1 (stereo not given), the inhibition was 7% (inactive).
